Drawing on PubChem BioAssay (EPA / NIEHS), this text covers outcome and AC50 for seven compounds.

The structures appear in SMILES notation. Active and inactive are the calls of the source. How the source made its calls: active means hit-call score of the fitted dose curve at least 0.9, where 1 is the maximum; inactive means score below 0.9.

A word on the AC50: it is the midpoint of the concentration-response curve, whichever way the signal moves.

The nature of assay [1]: ATG_GRE_CIS: Attagene CIS-FACTORIAL HepG2 Assay for human Glucocorticoid Response Elements (GRE) (AID 2282947). The conditions noted are these: HepG2 GRE cis-reporter, Attagene multiplex mRNA; actives raise or lower the signal. Summed up:
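Multiplexed cis-reporter mRNA induction, HepG2, 24 h post-dose. RT-PCR, FAM-labelled, HpaI-digested amplicons by CE. Bidirectional fit vs DMSO.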

The nature of assay [2]: ATG_ISRE_CIS: Attagene CIS-FACTORIAL HepG2 Assay for human Interferon Regulatory Factor 1 (IRF1) binding to an Interferon-Stimulated Response Element (ISRE) (AID 2282948). The following applies: HepG2 ISRE cis-reporter (Attagene), mRNA transcription readout; actives raise or lower the signal. Summed up: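 Endogenous transcription factor activity read as reporter transcript abundance via RT-PCR and capillary electrophoresis. HepG2 cells transiently transfected, 24 h chemical exposure. Gain or loss fitted against DMSO baseline.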

A short description of assay [3]: ATG_M_32_CIS: Attagene CIS-FACTORIAL HepG2 Assay for M32 Transcription Factor (Internal Marker) (AID 2282949).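 Further: background control marker of the multiplexed CIS panel rather than a real target.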 The conditions noted are these: HepG2 Attagene cis-factorial M32 reporter, mRNA; actives raise or lower the signal. Summed up:
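Transient MRTU transfection of HepG2; 24 h compound treatment; TriZol RNA, oligo(dT) RT, reporter PCR, 6-FAM primer extension, HpaI cut, CE. Gain/loss of signal vs DMSO.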

Assay [4] is described as follows: ATG_M_06_CIS: Attagene CIS-FACTORIAL HepG2 Assay for M06 Transcription Factor (Internal Marker) (AID 2282950). The conditions noted are these: HepG2 Attagene CIS-FACTORIAL M06 internal marker reporter; actives raise or lower the signal. In outline:
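Serves as a background control readout. Transfected HepG2 exposed to compounds for 24 h, then reporter transcripts quantified by fluorescent RT-PCR and capillary electrophoresis. Both directions fitted against DMSO baseline.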

The target in assay [5] is Hypoxia-inducible factor 1-alpha (Homo sapiens) (UniProt Q16665). Put plainly: ATG_HIF1a_CIS: Attagene CIS-FACTORIAL HepG2 Assay for human Hypoxia Inducible Factor 1 (HIF1A) (AID 2282951). The following applies: HepG2 Attagene cis-factorial HIF1a reporter transcription; actives raise or lower the signal. In outline:
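HepG2, transient cis-reporter library, 24 h dosing. RNA → RT (oligo dT) → PCR → 6-FAM primer extension → HpaI → CE. Bidirectional curve fit vs DMSO.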

For assay [6], the target named is Hepatocyte nuclear factor 6 (Homo sapiens) (UniProt Q9UBC0). Kind of assay: ATG_HNF6_CIS: Attagene CIS-FACTORIAL HepG2 Assay for human Hepatocyte Nuclear Factor 6 (HNF6) (AID 2282952). The conditions noted are these: HepG2 Attagene cis-factorial HNF6 reporter transcription; actives raise or lower the signal. In outline:
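Endogenous factor activity read in transiently transfected HepG2 via promoter-regulated reporter transcripts. RNA harvested 24 h post-dosing, reverse-transcribed, PCR-amplified, FAM-labelled, HpaI-digested and resolved by capillary electrophoresis; fitted in both directions against DMSO.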

The target in assay [7] is Heat shock factor protein 1 (Homo sapiens) (UniProt Q00613). Put plainly: ATG_HSE_CIS: Attagene CIS-FACTORIAL HepG2 Assay for human Heat Shock Transcription Factor 1 (HSE) (AID 2282953). The following applies: HepG2 HSE cis-reporter, Attagene RNA transcription; actives raise or lower the signal. Summed up:
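Endogenous transcription factor activity in transiently transfected HepG2, read as reporter mRNA by RT-PCR with fluorescent capillary electrophoresis after 24 h. Gain or loss of signal fitted versus DMSO baseline.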

Assay [8] can be described thus: ATG_MRE_CIS: Attagene CIS-FACTORIAL HepG2 Assay for human Metal Responsive Element (MRE) (AID 2282954). The conditions noted are these: HepG2 MRE cis-reporter transcription, Attagene multiplex; actives raise or lower the signal. In outline: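 Multiplexed cis-reporter assay in human HepG2 liver cells, 24 h incubation with test chemical. Reporter transcripts measured by RT-PCR and capillary electrophoresis; values from bidirectional curve fitting versus DMSO.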

Assay [9] can be described thus: ATG_PBREM_CIS: Attagene CIS-FACTORIAL HepG2 Assay for human Phenobarbital-responsive Enhancer Module (PBREM) (AID 2282955). The following applies: HepG2 PBREM cis-reporter, Attagene multiplexed transcription; actives raise or lower the signal. In outline: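 HepG2, transient MRTU transfection, 24 h dosing; RNA → oligo(dT) RT → PCR → 6-FAM extension → HpaI → CE. Bidirectional fit vs DMSO.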

Assay [10] deals with Paired box protein Pax-6 (Homo sapiens) (UniProt P26367). Kind of assay: ATG_Pax6_CIS: Attagene CIS-FACTORIAL HepG2 Assay for human Paired Box 6 (PAX6) (AID 2282956). The following applies: HepG2 CIS-FACTORIAL PAX6 reporter transcription, RNA readout; actives raise or lower the signal. Summed up:
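Read-out is reporter transcript level, measured by RT-PCR with fluorescent primer extension and capillary electrophoresis after 24 h dosing of transfected HepG2 cells. Activity in either direction fitted relative to DMSO control.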

Assay [11] in a line: ATG_PXRE_CIS: Attagene CIS-FACTORIAL HepG2 Assay for human Pregnane X Receptor Element (PXRE) (AID 2282957). The conditions noted are these: HepG2 Attagene CIS-FACTORIAL PXRE reporter, mRNA; actives raise or lower the signal. In outline: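 Reporter transcripts under endogenous PXR-responsive cis-regulation quantified from total RNA of transfected HepG2 cells 24 h post-dosing, via RT-PCR with fluorescent primer extension and capillary electrophoresis. Gain or loss of signal fitted against DMSO baseline.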

A short description of assay [12]: ATG_RORE_CIS: Attagene CIS-FACTORIAL HepG2 Assay for human RAR-related Orphan Receptor Element (RORE) (AID 2282959). The following applies: HepG2 Attagene cis-factorial RORE reporter, mRNA; actives raise or lower the signal. In outline: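 Multiplexed reporter assay measuring mRNA induction from a cis promoter element in transiently transfected HepG2 cells after 24 h treatment. Detection via RT-PCR and capillary electrophoresis fluorescence; DMSO serves as baseline.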

The nature of assay [13]: ATG_Sox_CIS: Attagene CIS-FACTORIAL HepG2 Assay for human SRY-box transcription factor (SOX) (AID 2282960). The following applies: HepG2 Attagene cis-factorial SOX reporter, mRNA; actives raise or lower the signal. Summed up: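 Cells were transfected with reporter constructs under cis-regulatory promoters, then exposed to chemicals for 24 h. Reporter transcripts were quantified by fluorescence after RT-PCR and capillary electrophoresis; activity was fitted in both directions against DMSO.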

Assay [14] concerns the target Transcription factor Sp1 (Homo sapiens) (UniProt P08047). Put plainly: ATG_Sp1_CIS: Attagene CIS-FACTORIAL HepG2 Assay for human Specificity Protein 1 (Sp1) (AID 2282961). The conditions noted are these: HepG2 Sp1 cis-reporter transcription, actives raise or lower the signal. Summed up:
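Measures mRNA induction of an Sp1-linked reporter in HepG2 cells 24 h post-dosing. Multiplexed reporters read by RT-PCR and capillary electrophoresis; DMSO serves as negative control and baseline.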

The nature of assay [15]: ATG_SREBP_CIS: Attagene CIS-FACTORIAL HepG2 Assay for human Sterol Regulatory Element Binding (SREBP) (AID 2282962). The conditions noted are these: HepG2 Attagene cis-factorial SREBP reporter, mRNA; actives raise or lower the signal. Summed up:
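Endogenous SREBP activity read as cis-element-driven reporter transcript in transiently transfected HepG2, 24 h post-dosing; quantified via RT-PCR plus capillary electrophoresis of fluorescent fragments. Gain or loss of signal fitted relative to DMSO baseline.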

Assay [16] addresses Signal transducer and activator of transcription 3 (Homo sapiens) (UniProt P40763). Put plainly: ATG_STAT3_CIS: Attagene CIS-FACTORIAL HepG2 Assay for human Signal Transducer and Activator of Transcription 3 (STAT3) (AID 2282963). The following applies: HepG2, Attagene cis-factorial STAT3 reporter transcription; actives raise or lower the signal. In outline:
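Cis-factorial format: endogenous transcription factors in HepG2 drive transfected reporter units. After 24 h treatment, reporter RNA was reverse-transcribed, amplified, FAM-labelled and HpaI-digested before CE analysis; activity scored in both directions against DMSO.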

Assay [17] can be described thus: ATG_TA_CIS: Attagene CIS-FACTORIAL HepG2 Assay for human TA Basal Promoter (AID 2282964). The conditions noted are these: HepG2 Attagene CIS-factorial TA basal promoter reporter; actives raise or lower the signal. In outline:
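Background-control readout: TA basal promoter reporter mRNA, fitted in both directions relative to DMSO. Measured by RT-PCR and capillary electrophoresis 24 hours after treating HepG2 human liver cells transiently carrying multiplexed cis-regulated reporter constructs.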

Assay [18] in a line: ATG_TCF_b_cat_CIS: Attagene CIS-FACTORIAL HepG2 Assay for human T-Cell-Factor with beta-catenin (TCF/b-cat) (AID 2282965). The conditions noted are these: HepG2 TCF/beta-catenin cis-reporter transcription, actives raise or lower the signal. Summed up:
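Endogenous transcription factor activity is captured through cis-promoter reporter constructs transiently introduced into human HepG2 liver cells. Induced reporter mRNA is measured after 24 h and fitted bidirectionally relative to DMSO.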

Assay [19] can be described thus: ATG_PPRE_CIS: Attagene CIS-FACTORIAL HepG2 Assay for human Peroxisome Proliferator-activated Response Element (PPRE) (AID 2282958). The conditions noted are these: HepG2 PPRE cis-element reporter, Attagene transcription factor profiling; actives raise or lower the signal. In outline:
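Transcript-level reporter induction in transfected HepG2 cells after 24 h chemical exposure, quantified by fluorescence from RT-PCR products separated by capillary electrophoresis.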

Hepatocyte nuclear factor 6 (Homo sapiens), sequence (Q9UBC0 whole entry, looked up): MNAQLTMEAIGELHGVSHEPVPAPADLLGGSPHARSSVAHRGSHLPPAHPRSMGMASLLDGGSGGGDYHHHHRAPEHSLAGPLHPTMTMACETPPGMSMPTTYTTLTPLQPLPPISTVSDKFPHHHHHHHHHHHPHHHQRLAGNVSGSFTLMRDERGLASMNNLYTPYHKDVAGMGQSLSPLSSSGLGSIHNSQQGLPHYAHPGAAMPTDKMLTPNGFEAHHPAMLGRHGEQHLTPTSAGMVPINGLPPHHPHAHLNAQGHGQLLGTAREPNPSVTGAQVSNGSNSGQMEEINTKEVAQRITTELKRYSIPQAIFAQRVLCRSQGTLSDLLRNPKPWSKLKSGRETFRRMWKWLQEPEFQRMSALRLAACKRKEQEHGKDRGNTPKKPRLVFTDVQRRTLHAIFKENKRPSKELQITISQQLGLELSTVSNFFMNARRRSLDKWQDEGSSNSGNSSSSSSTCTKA
Heat shock factor protein 1 (Homo sapiens), sequence (Q00613 whole entry, looked up): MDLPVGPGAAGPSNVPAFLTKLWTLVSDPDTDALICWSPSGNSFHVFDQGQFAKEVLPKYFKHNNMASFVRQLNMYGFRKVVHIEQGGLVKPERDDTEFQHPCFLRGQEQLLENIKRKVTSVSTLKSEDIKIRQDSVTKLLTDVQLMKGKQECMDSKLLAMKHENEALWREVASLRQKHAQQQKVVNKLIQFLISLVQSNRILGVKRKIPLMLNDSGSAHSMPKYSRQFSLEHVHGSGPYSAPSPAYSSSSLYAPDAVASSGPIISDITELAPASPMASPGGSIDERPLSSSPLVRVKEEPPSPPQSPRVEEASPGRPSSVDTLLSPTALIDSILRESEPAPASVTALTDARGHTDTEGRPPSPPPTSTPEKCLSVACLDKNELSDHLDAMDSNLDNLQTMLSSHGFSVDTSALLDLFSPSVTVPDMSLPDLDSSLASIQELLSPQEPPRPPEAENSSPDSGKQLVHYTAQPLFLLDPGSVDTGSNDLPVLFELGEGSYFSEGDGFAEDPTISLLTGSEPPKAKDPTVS
Signal transducer and activator of transcription 3 (Homo sapiens), sequence (P40763 whole entry, looked up): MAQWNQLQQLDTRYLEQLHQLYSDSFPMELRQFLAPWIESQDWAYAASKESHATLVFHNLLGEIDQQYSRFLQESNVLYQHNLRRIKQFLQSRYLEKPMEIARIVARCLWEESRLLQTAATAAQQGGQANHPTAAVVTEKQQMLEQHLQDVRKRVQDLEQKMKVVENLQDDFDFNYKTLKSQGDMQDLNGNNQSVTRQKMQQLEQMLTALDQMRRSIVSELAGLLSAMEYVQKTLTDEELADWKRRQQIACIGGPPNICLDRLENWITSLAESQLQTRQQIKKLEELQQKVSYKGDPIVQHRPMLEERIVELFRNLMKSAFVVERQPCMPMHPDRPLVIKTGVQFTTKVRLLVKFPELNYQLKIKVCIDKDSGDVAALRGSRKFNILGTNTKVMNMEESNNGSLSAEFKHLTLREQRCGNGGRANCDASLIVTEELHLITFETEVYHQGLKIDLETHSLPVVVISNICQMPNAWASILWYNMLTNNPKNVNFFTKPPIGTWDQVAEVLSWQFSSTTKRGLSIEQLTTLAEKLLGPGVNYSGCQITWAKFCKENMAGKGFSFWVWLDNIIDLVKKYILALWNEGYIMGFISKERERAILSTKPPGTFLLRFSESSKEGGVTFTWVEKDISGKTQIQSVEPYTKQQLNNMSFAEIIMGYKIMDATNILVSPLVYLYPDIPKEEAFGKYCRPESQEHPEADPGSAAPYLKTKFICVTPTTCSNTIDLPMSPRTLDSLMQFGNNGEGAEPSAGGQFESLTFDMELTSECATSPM
Transcription factor Sp1 (Homo sapiens), sequence (P08047 whole entry, looked up): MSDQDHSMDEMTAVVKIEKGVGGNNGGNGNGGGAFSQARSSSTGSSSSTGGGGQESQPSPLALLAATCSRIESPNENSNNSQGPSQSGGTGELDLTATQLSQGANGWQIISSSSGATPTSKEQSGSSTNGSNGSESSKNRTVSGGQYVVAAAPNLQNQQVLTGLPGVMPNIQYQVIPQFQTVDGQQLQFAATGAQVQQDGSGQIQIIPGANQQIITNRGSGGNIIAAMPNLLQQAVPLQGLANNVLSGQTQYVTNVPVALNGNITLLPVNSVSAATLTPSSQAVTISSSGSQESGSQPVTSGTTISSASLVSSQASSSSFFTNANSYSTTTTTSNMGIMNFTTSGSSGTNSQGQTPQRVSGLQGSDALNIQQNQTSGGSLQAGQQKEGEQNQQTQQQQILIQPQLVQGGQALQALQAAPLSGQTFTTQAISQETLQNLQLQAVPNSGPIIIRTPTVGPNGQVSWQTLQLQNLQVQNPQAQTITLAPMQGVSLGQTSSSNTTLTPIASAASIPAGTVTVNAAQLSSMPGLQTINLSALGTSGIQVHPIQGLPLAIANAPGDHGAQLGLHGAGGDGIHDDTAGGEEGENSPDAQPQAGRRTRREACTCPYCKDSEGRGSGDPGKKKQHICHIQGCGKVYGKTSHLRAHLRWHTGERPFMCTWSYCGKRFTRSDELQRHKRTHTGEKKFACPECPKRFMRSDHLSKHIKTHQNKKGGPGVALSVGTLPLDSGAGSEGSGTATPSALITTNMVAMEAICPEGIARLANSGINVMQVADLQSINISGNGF
Paired box protein Pax-6 (Homo sapiens), sequence (P26367 whole entry, looked up): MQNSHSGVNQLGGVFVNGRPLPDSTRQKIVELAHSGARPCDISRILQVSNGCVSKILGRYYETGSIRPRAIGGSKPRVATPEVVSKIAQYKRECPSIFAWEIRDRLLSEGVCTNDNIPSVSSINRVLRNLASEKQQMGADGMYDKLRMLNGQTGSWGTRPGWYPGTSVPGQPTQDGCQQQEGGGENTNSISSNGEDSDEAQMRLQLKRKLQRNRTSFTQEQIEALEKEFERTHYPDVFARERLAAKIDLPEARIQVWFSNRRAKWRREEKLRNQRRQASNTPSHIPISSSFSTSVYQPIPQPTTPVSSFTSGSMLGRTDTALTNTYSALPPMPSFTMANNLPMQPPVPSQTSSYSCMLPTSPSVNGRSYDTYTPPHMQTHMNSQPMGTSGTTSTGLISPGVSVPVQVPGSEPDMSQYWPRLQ
Hypoxia-inducible factor 1-alpha (Homo sapiens), sequence (Q16665 whole entry, looked up): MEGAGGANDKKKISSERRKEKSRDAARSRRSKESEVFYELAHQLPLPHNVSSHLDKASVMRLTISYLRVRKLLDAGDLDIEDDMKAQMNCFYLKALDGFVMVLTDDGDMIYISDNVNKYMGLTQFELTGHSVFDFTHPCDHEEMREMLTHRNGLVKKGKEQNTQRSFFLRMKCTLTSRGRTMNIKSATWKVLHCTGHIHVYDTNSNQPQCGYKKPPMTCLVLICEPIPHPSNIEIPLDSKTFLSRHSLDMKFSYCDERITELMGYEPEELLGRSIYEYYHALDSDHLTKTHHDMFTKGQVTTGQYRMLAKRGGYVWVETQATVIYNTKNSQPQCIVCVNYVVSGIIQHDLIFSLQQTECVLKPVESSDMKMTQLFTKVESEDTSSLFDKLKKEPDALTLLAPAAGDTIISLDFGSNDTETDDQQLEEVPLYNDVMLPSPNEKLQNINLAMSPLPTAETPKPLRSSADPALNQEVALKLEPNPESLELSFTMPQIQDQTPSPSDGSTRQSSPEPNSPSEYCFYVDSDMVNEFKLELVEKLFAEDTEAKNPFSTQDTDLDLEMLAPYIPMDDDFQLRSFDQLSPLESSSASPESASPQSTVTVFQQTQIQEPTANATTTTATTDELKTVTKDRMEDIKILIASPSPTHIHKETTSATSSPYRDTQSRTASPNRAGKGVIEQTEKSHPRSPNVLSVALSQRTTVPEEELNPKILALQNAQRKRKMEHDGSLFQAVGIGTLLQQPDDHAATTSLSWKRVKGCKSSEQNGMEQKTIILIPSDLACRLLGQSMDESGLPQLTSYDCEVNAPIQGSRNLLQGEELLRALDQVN

In the case of `CCC/C=C/C=O`, the compound was called inactive in [1], in assay [2], in assay [3], in [4], in assay [5] and in [6]. The compound was called inactive in assay [7], in assay [8], in assay [9], in assay [10], in [12] and in assay [13]. Further, the outcome in assay [14], in [15], in assay [16], in assay [17] and in [18] was inactive. In [11], the AC50 was 11.2 µM (active).

In the case of `CCCCC(CC)COCCC#N` (stereo not given), the result in [1], in assay [2], in assay [3], in assay [4], in assay [5] and in [6] was inactive. In addition, the result in [7], in [8], in [9], in assay [10], in [19] and in [12] was inactive. The call in assay [13], in assay [14], in [15] and in assay [18] was inactive. Also, in [11], the AC50 was 27.9 µM (active).

Consider `CO[Si](C)(OC)c1ccccc1`, for which the outcome in assay [1], in [2], in assay [3], in assay [4], in [5] and in assay [6] was inactive. For the same compound, the call in assay [7], in [8], in [9], in assay [10], in [19] and in [12] was inactive. For the same compound, the result in assay [13], in [14], in [15], in assay [16], in [17] and in assay [18] was inactive. Also, the AC50 in [11] was 2.95 µM (active).

For the compound `CCCCCCCCCCC(CO)CCCCCCCC` (stereo not given), the outcome in assay [1], in [2], in [3], in assay [4], in assay [5] and in [6] was inactive. For the same compound, the outcome in assay [7], in [8], in assay [9], in [10], in assay [11] and in assay [19] was inactive. Besides, the compound was classed as inactive in [13], in [14], in assay [15], in assay [16] and in assay [17].

Take `CCCCCCCCCCCCOCCO`: the outcome in [1], in assay [3], in [4], in assay [5], in assay [6] and in assay [7] was inactive. Further, the outcome in assay [9], in assay [11], in assay [12], in assay [13], in [16] and in assay [17] was inactive. Further, the outcome in assay [18] was inactive. For the same compound, the AC50 in [2] is 20.4 µM (active); in assay [8], 52.1 µM (active); in [14], 49.9 µM (active); in assay [15] it was 49.1 µM (active).

Consider `O=C(O)c1ccc(C(=O)O)cc1`, for which the compound was called inactive in assay [1], in [2], in [3], in assay [4], in assay [5] and in [6]. Moreover, the result in assay [7], in assay [8], in assay [9], in assay [10], in assay [11] and in assay [19] was inactive. For the same compound, the compound was called inactive in [12], in assay [13], in [14], in [15], in assay [16] and in assay [17]. In addition, the compound was called inactive in assay [18].

Turning to `CCCCCCC#CC(=O)OC`, the call in [1], in [2], in [3], in assay [4], in assay [5] and in assay [6] was inactive. The compound was called inactive in assay [7], in assay [8], in [10], in assay [19], in assay [12] and in assay [13]. Also, the compound was called inactive in [14], in assay [15], in [16], in assay [17] and in [18]. The AC50 in assay [11] was 30.5 µM (active).
